TrxR1 inh = inhibitors of rat thioredoxin reductase 1; O89049; AID 588453; Potency, µM (top dose mostly 114 µM), without a hit: at the top dose activity change, negative = inhibition, actives largely listed as inhibitors; hit rate 1% among 390,000; recombinant rTrxR1, NADPH fluorescence consumption, selenite substrate; note: % is set by controls: 0 for no effect and ±100 for the full control effect; nearly all actives have a fitted effect of over 65% in size
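Rat TrxR1 (90 nM in the dispensed reagent) was pre-reduced with 400 uM NADPH for 5 min at room temperature, then incubated with compound for 15 min. After 400 uM selenite was added, NADPH fluorescence (Ex 340/Em 450 nm) was followed for 8 min.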
12-LOX inh = blocks human arachidonate 12S-lipoxygenase. P18054. AID 1671190. purified 12hLO, xylenol orange hydroperoxide absorbance. Potency, µM (titrated, usually from 108 µM), for inactives: at the highest dose activity change, negative = inhibition, usual class: inhibitors. hit rate 1.1% among 580,000; note: % is set by controls: 0 for no effect and ±100 for the full control effect
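Purified human 12hLO at 150 nM in 25 mM Hepes, 0.01% Triton X-100, pH 7.0, preincubated 15 min at room temperature with compound. Reaction started with 40 uM arachidonic acid, 30 min at room temperature. Hydroperoxide measured by Fe-xylenol orange, 573/405 nm absorbance ratio.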
TrxR1 substrate = substrates of rat thioredoxin reductase 1; purified TrxR1 substrate turnover, NADPH consumption readout; hit rate 0.01% among 390,000; Potency, µM (titrated, usually from 114 µM), for inactives: at the highest dose activity change, negative = substrate turnover; note: % is set by controls: 0 for no effect and ±100 for the full control effect; nearly all actives have a fitted effect of over 50% in size
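Rat TrxR1, dispensed at 90 nM, was prereduced with 400 uM NADPH (final) for 5 min at ~22 deg C, then incubated with compound 15 min before 400 uM selenite. A first-read NADPH fluorescence drop versus no-compound background flagged substrates.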
Apoferritin bind = candidate novel general anesthetic via apoferritin binding | P02791 | apoferritin/1-aminoanthracene competitive binding, fluorescence | Potency, µM (highest dose often 77.5 µM), for the others: top-dose activity change, negative = displacement, usual class: inhibitors | hit rate 0.074% among 350,000 | AID 485281; note: % is set by controls: 0 for no effect and ±100 for the full control effect; nearly all actives have a fitted effect of over 20% in size
Target sequence (P02791 2-175 limits assumed): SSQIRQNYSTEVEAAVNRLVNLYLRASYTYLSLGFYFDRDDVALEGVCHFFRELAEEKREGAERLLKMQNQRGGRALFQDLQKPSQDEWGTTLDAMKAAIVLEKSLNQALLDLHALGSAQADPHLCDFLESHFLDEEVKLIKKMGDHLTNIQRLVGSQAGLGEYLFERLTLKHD
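Steps: apoferritin (10 uM) was premixed with half-saturated 1-AMA in PBS, compounds were pin-transferred, plates stood 10 min at room temperature, fluorescence was read at 380/535 nm, and curves were fitted with a Hill equation.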
GRP78 ERSR act = inducers of ER stress response in human glioma cells | U87-MG GRP78 promoter luciferase reporter, 16 h | Potency, µM, for the others: at the highest dose activation, hits mostly activators | hit rate 0.02% among 420,000; note: series mostly up to about 76 µM; % of control where 0% means no effect; nearly all actives have a fitted effect of over 35% in size
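Stably transfected U87-MG human glioma cells carrying a GRP78-based luminescent sensor were seeded at 1000 cells/well, pin-dosed with compounds and incubated 16 h. Luciferase reagent was then added, and end-point luminescence was read after 10 min at room temperature.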
mIDH1 inhibitor = inhibitors of human mutant IDH1 R132H. O75874. IDH1-R132H enzyme, NADPH consumption, diaphorase/resazurin fluorescence. Potency, µM (doses to about 76.6 µM), for the others: at the top dose activity change, negative = inhibition, hits mostly inhibitors. hit rate 0.093% among 390,000. AID 602179; note: % is set by controls: 0 for no effect and ±100 for the full control effect; nearly all actives have a fitted effect of over 65% in size
Target sequence (O75874 whole entry R132H, stated change not applied): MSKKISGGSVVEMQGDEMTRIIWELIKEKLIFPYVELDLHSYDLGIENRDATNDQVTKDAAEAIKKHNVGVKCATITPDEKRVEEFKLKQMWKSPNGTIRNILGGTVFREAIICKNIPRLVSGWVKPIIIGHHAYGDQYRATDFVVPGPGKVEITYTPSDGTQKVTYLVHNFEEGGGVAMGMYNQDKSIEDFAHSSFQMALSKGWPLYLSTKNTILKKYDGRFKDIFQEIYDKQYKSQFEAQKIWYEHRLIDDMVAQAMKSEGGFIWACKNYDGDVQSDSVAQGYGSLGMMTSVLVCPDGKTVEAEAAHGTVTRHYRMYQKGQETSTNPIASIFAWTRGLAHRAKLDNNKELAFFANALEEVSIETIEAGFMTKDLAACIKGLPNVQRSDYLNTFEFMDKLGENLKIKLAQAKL
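IDH1-R132H (0.5 ug/mL dispensed) in pH 7.5 Tris buffer was preincubated 30 min with compound, then given a substrate mix of 0.016 mM NADPH and 2 mM alpha-KG for 80 min at room temperature; remaining NADPH was read by diaphorase/resazurin fluorescence.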
Starred values were filed as active, the others as inactive; i = inactive; ? = inconclusive; · = no result shown; ! = not confirmed by another sample; [ ] = another dose, or the depositor's remark. In the library only some 1.7% were active in any assay of this set; here they are far more common. Calls come from the whole dose curve; as a rule, active = well fitted curve in the direction sought with a large enough effect; inconclusive = small, poorly fitted or top-dose-only effect, or another doubt; inactive = no such curve, though single readings can be large; an effect the other way counts as inactive or inconclusive. Potency is the fitted concentration of half-maximal effect.

SMILES	TrxR1 inh	12-LOX inh	TrxR1 substrate	Apoferritin bind	GRP78 ERSR act	mIDH1 inhibitor
Cc1cccc2c(C(=O)O)cc(-c3cccs3)nc12	·	-22%	·	·	·	·
Cc1cc(Cl)ccc1NC(=S)NCCc1ccc(Cl)cc1	14%	22µM*	-3%	4%	-4%	-8%
COc1cc(-c2nc(S(=O)(=O)c3ccc(C)cc3)c(N(C)C)o2)cc(OC)c1OC	-23%[57.1 µM]	-2%	-5%[57.1 µM]	-5%	-5%	-6%
C/C(=N\NC(=S)NCCc1ccccc1)c1ccc(Cl)cc1	-9%	35µM*	-6%	11%	-6%	-1%
CC(C)CNC(=O)c1cc(-c2ccccc2F)cc2c1OCCN2Cc1cccnc1	·	2%[176 µM]	·	·	·	·
Cc1ccc(S(=O)(=O)N2[C@H](CC(=O)c3cccs3)OC[C@@H]2C)cc1	·	-15%	·	·	·	·
CC(/C=C/c1ccco1)=N/NC(=O)Cc1cccs1	40µM*	0%	-13%	-12%	?	3%
FC(F)(F)c1ccccc1CN1CCC(Cc2ccccc2)CC1	15%	0.71µM*	2%	-2%	1%	1%
CCOc1ccc(C(C)NC(=S)NC2CCCCC2)cc1OCC (centres undefined)	9%[57.1 µM]	?	8%[57.1 µM]	-15%	-3%	-1%
CNc1nc(-c2[nH]c(C)c(C(=O)OC)c2C)cs1	·	20µM*	·	·	·	·
CC(=O)N1CCN(C(=O)CC2OC(=O)c3ccccc32)CC1 (centres undefined)	2.5µM*	0%	0%[57.1 µM]	-22%	-10%	5%
O=C(CCl)N1N=C(c2ccco2)CC1c1ccco1 (centres undefined)	2.5µM*	?	4%	1%	-9%	-4%
CCc1ccc(S(=O)(=O)c2nnn3c2nc(NCc2ccc(F)cc2)c2sccc23)cc1	·	6%	·	·	·	·
N#CC1=C2SCN(Cc3ccccc3)CN2C(=O)CC1c1ccc2c(c1)OCO2 (centres undefined)	?	40µM*	-3%	4%	-4%	10%
CCc1nc(NC(=O)Cn2nc3c(cc2=O)CCCCC3)sc1C	·	19%	·	·	·	·
COc1ccc2nc(Cl)c(C3CC(c4ccco4)=NN3C(=O)CCCC(=O)O)cc2c1 (centres undefined)	40µM*	-29%	4%	-8%	1%	-1%
O=C(Cc1ccccc1F)NC1CCN(c2cc(-c3cccs3)[nH]n2)C1 (centres undefined)	·	80%	·	·	·	·
Cc1ccc(C)c(SCC(=O)OCC(=O)Nc2ncc(C(F)(F)F)cc2Cl)c1	22%[57.1 µM]	?	-18%[57.1 µM]	-7%	-2%	12%
O=C(NC1CCCC1)c1ccc(CS(=O)Cc2ccccc2Cl)o1 (centres undefined)	50µM*	8%	6%	-18%	-2%	10%
Oc1ccc(CNc2ccccc2F)c2cccnc12	?	2.2µM*!	11%[57.1 µM]	?	-1%	7%
CC(=O)C(Sc1nn(C)c(=S)s1)C(=O)Nc1ccccc1 (centres undefined)	22µM*	-10%	4%	?	-3%	-5%
CCCc1cc(=O)oc2c3c(ccc12)OCN(Cc1ccccc1OC)C3	22µM*	-30%	i	i	-4%	4%
CN(C)c1ccc(CN2CCCC3(C2)C(=NC2CCCCC2)NC(=O)N3c2cc(F)cc(F)c2)cc1 (centres undefined)	·	0%[6.33 µM]	·	·	·	·
O=C1C=CC(=O)C(C2=C3C(=O)N(CCc4ccccc4)CC(=O)N3CCC2)=C1	3.2µM*	40µM*	0%	0%	-14%	1%
O=c1cc(C2=CCOCC2)oc2c(-c3cccc4[nH]ccc34)nccc12	·	35µM*	·	·	·	·
SMILES	TrxR1 inh	12-LOX inh	TrxR1 substrate	Apoferritin bind	GRP78 ERSR act	mIDH1 inhibitor
CCN(CC)Cc1cc(O)c(CN(CC)CC)cc1O	10µM*	49%	7%	-8%	-4%	13%
N#C/C(=C/c1ccc(N2CCOCC2)o1)c1ccc(Cl)cc1	3.2µM*	7.9µM*	-2%	-24%	?	4%
CCc1ccccc1NC(=O)C(=O)c1c(C)[nH]c2ccccc12	·	21%	·	·	·	·
CN1C(=O)Cc2cc(-c3csc(-c4ccc(F)cc4)n3)ccc21	·	-12%	·	·	·	·
Cc1oc(-c2ccc(Cl)cc2)nc1CS(=O)CC(=O)NC1CCCCC1 (centres undefined)	25µM*	-16%	15%	-18%	1%	3%
Cc1cccc(-c2noc(CN3CCC(c4ccn[nH]4)CC3)n2)c1	·	-4%	·	·	·	·
COc1ccc(OC)c(CNC(=O)C2Cn3cccc3C(=O)N2C)c1 (centres undefined)	·	30%	·	·	·	·
COc1ccccc1CCC(=O)N1CC(F)(F)C[C@H]1c1nc(C)no1	·	45%	·	·	·	·
CCN(CC)CCNC(=O)CN1C(=O)c2cccnc2Oc2ccc(C)cc21	8%	1%	0%	-6%	-2%	-18%
CCC(C(=O)O)N1C(=O)/C(=C/c2cccn2C)SC1=S (centres undefined)	-25%	?	?	-14%	0%	-2%
CC(C#N)(NC(=O)CSc1ccc(F)cc1)C1CC1 (centres undefined)	·	15%	·	·	·	·
Cc1cc(C)cc(N2C(=O)CC(Sc3nnnn3-c3ccccc3)C2=O)c1 (centres undefined)	11µM*	5%	16%	-7%	-14%	2%
FC(F)Sc1ccc(NC(=S)NCc2ccccc2)cc1	14%[57.1 µM]	?	4%[57.1 µM]	-22%	-3%	0%
Cc1ccc(CNC2CN(C(=O)OC(C)(C)C)C2)nc1	·	63%[176 µM]	·	·	·	·
Cc1ccc(NC(=O)CN2C(=O)S/C(=C/c3ccc(-c4cccc(C(=O)O)c4)o3)C2=O)cc1	-16%	40µM*	-4%	-9%	-3%	5%
CC(NC(=O)Cn1nc(C(=O)O)c2ccccc2c1=O)c1ccccc1 (centres undefined)	7%[57.1 µM]	-28%	6%[57.1 µM]	5%	5%	2%
O=C(CC1(O)C(=O)N(Cc2ccc3c(c2)OCO3)c2ccccc21)c1ccccc1 (centres undefined)	-11%	2%	-13%	?	-6%	2%
O=C1S/C(=C\c2ccc(O)c([N+](=O)[O-])c2)C(=O)N1c1ccccc1Cl	-1%	?	-12%	13µM*	2%	-3%
CC(Nc1ccc([N+](=O)[O-])cn1)c1ccc(Cl)cc1Cl (centres undefined)	·	56µM*	·	·	·	·

Compound activity (PubChem BioAssay)
